Bioassay records deposited in PubChem BioAssay by National Center for Advancing Translational Sciences (NCATS).
In the library only some 7% were active in any assay of this set; here they are far more common.
DRD3 antagonist = blocks the human D3 dopamine receptor; P35462; D3R cells, DiscoveRx beta-arrestin luminescence, antagonist mode; stronger effect = lower value; max response, negative = inhibition, %; hit rate 2.5% among 360,000; AID 652054; in the data active = max response below about -50%; inconclusive = no clear call, values can overlap the other calls; also: % is scaled to controls: 0 for no effect and ±100 for the full control effect
Target sequence (P35462 whole entry, looked up): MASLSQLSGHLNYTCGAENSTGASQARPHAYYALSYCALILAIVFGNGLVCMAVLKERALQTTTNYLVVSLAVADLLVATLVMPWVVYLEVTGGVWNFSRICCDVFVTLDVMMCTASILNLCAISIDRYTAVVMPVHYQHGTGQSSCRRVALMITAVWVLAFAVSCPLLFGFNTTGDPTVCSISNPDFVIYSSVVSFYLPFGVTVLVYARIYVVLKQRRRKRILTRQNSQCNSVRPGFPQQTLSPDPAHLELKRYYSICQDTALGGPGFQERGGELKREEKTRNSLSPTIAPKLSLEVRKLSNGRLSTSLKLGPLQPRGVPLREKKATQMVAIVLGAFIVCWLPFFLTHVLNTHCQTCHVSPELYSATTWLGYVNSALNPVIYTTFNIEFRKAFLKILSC
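Cells plated overnight at 1500 cells/well, then exposed to library compounds with dopamine controls for 90 minutes at 37 degrees C. DiscoveRx reagent added for 30–60 minutes at room temperature; luminescence read, quantitative HTS format.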
a7 integrin act = activates integrin-mediated alleviation for muscular dystrophy. alpha7betagal myoblasts, beta-gal FDG fluorescence, 48 h. Potency, µM (highest dose often 38.3 µM), for inactives: at the highest dose activation, hits mostly activators. hit rate 0.064% among 350,000;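 also: potency is read from the fitted curve at half-maximal effect; 100% = response of the positive control SU9516; nearly all actives have a fitted effect of over 60% in size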
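alpha7betagal+/- myoblasts (passage 13, 250/well) treated 48 h at 37C with compounds at 1:260 dilution of DMSO stock. Lysed, then beta-galactosidase activity read as FDG fluorescence (ex 480/em 540) after 30 min, with pre-read for autofluorescence.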
ATXN2 expr inh = inhibitors of ATXN2 expression | HEK-293 ATXN2-luciferase reporter, luminescence, 24 h | Potency, µM (titrated, usually from 57 µM), inactives show at the top dose activity change, negative = inhibition, most hits filed as inhibitors | hit rate 0.72% among 360,000 | AID 1745845; also: potency is read from the fitted curve at half-maximal effect; % is scaled to controls: 0 for no effect and ±100 for the full control effect; nearly all actives have a fitted effect of over 55% in size
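qHTS (up to 57 uM final) was run with 24 h compound exposure of reporter cells at 37 °C. Each well was multiplexed: SteadyGlo luminescence measured ATXN2-luciferase expression after a fluorogenic Gly-Phe-AFC viability readout (25 uM final).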
ATXN viability = cell viability loss in ATXN counter-screen; hit rate 0.49% among 400,000; AID 651635; S2 cells (HEK-293 line with an ATXN2-luciferase reporter) viability, CellTiter-Fluor protease fluorescence, 24 h; Potency, µM (titrated, usually from 56.7 µM), actives largely listed as cytotoxic; also: potency is read from the fitted curve at half-maximal effect; nearly all actives have a fitted effect of over 40% in size
DRD3 agonist = agonists of human D3 dopamine receptor; P35462; D3R DiscoveRx beta-arrestin cells, luminescence, 90 min; max activation, %; hit rate 0.58% among 410,000; in the data active = max activation above about 30%; also: 0% is about no effect
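Agonist mode: compounds and dopamine controls were applied to plated cells for 90 min at 37 degrees C after an overnight attachment at 1500 cells/well. Luminescent read-out followed 30 - 60 minutes at room temperature with DiscoveRx detection reagent.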
IL1B secr inh = inflammasome signaling inhibition, IL-1 beta readout; activity change, % at 57.5 µM; AID 743279; THP-1 LPS/ATP IL-1B secretion, AlphaLISA, 16 h; stronger effect = lower value; hit rate 4.7% among 360,000; in the data active = activity change below about -50%; inconclusive = mostly about -30% to -49%; also: % is scaled to controls: 0 for no effect and ±100 for the full control effect
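THP-1 cells pretreated 1 hr with compounds (up to 57.5 uM final), then stimulated with LPS (250 ng/mL final) plus ATP (1.25 mM final); secreted IL-1B measured by AlphaLISA after 16 hr, decreased signal indicating inhibition.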
Active calls of the source: *; i = inactive; ? = inconclusive; nt = not tested or not shown; ! = a repeat was not active. Unless noted, calls follow the shape of the dose curve; as a rule, active = well fitted curve in the direction sought with a large enough effect; inconclusive = small, poorly fitted or top-dose-only effect, or another doubt; inactive = no such curve, though single readings can be large; an effect the other way counts as inactive or inconclusive.

SMILES	DRD3 antagonist	a7 integrin act	ATXN2 expr inh	ATXN viability	DRD3 agonist	IL1B secr inh
COc1ccc2sc(N(CCCN(C)C)C(=O)c3ccc(S(=O)(=O)N4CCCc5ccccc54)cc3)nc2c1	?	-19%	?	nt	-11	-83*
Fc1cccc(/C=N/Nc2ccccn2)c1	-20	0%	29%	i	-3	-72*
Cc1ccc2c(c1)Oc1ccc(NC(=O)CCl)cc1C(=O)N2	?	-67%	?	10µM*	1	-100*
O=C(Nc1ccc(F)cc1F)c1cccnc1	3	-13%	5%	i	1	-4
CNC(=O)[C@H]1O[C@@H](n2cnc3c(NCc4cccc(I)c4)nc(Cl)nc32)[C@H](O)[C@@H]1O	-18	nt	10%	i	4	-89*
CC1(C)C=Cc2cc3ccc(=O)oc3cc2O1	2	-35%	10%	?	-6	-10
Cc1noc(C)c1COc1ccc(CC(=O)NCCc2ccccc2)cc1	-6	22%	-5%	i	7	37
CCN1CCCC1CNC(=O)C(=O)Nc1cccc(OC)c1 (centres undefined)	-7	7%	11%	?	1	15
COc1ccc(-n2nnnc2CNC(=O)c2ccc(S(=O)(=O)N3CCOCC3)cc2)cc1	-6	-17%	2%	i	2	10
O=S(=O)(c1ccccc1)N1CCN(c2ccnc3cc(Cl)ccc23)CC1	-8	-48%	13µM*	?	10	-86*
CCOc1ccc(CN2CCN(Cc3[nH]c4ccc(OC)cc4c3C)CC2CCO)cc1 (centres undefined)	11	8%	-2%	i	-6	-66*
COc1ccc([N+](=O)[O-])cc1Nc1c2ccccc2nc2ccccc12	-26	-55%	?	?	-4	-29
O=C(N/N=C/c1cccc2cccnc12)c1ccccc1O	-53*	-52%	nt	3.5µM*	-15	228
Cc1ccc(C(=O)N(C)CC(=O)Nc2ccc(Cl)c(C(F)(F)F)c2)cc1S(=O)(=O)N1CCCCC1	-16	-21%	?	i	-3	-23
CC1=NN(c2nc3ccccc3[nH]2)C(=O)/C1=C/N(C)C	3	?	?	i	3	16
O=C(CN1CCCC1)Nc1nc(-c2ccc(Cl)cc2)cs1	0	nt	8%	i	-9	-11
Fc1ccccc1COc1ccc(C(=S)N2CCCC2)cc1	-7	-4%	nt	i	-3	-1
Cc1ccc(C(=O)NC(=S)N2CCN(c3ccccc3F)CC2)cc1	7	18%	0%	i	-5	-1
CC1CN(CCCCSc2ccc(Cl)cc2)CC(C)O1 (centres undefined)	7	-27%	-26%	i	9	-27
Cc1nn(-c2nc3ccccc3[nH]2)c(=O)c2ccccc12	0	-21%	0.4µM*	i	6	-16
COC(=O)c1c(NC(=O)c2ccc([N+](=O)[O-])o2)sc2c1CCN(C(C)C)C2	?	-56%	?	?	-4	-97*
CN(C)c1ccc(/C=N/n2c(C3CCCCC3)n[nH]c2=S)cc1	-13	-13%	-27%	i	-13	-62*
OCCC1CN(Cc2ccccc2O)CCN1CCCc1ccccc1 (centres undefined)	-75*	0%	nt	i	-6	17
CC(NC(=S)Nc1ccc(Cl)cc1Cl)C(c1cccs1)N1CCCC1 (centres undefined)	0	-2%	-3%	i	-21	-81*
COC(=O)[C@H]1C[C@H](OC(=O)NC2CCCC2)[C@@]2(O)CN(S(=O)(=O)c3ccc(C)cc3)CC2[C@H]1C(=O)OC (some centres undefined)	0	22%	4%	i	-7	-18
SMILES	DRD3 antagonist	a7 integrin act	ATXN2 expr inh	ATXN viability	DRD3 agonist	IL1B secr inh
CCN(CC)C(=O)CSc1nc2ccc(NC(=O)CSc3nnc(N)s3)cc2s1	18	-24%	-8%	i	-2	-13
S=C(NCCC(c1ccccc1)c1ccccc1)Nc1ccccc1Cl	68	8%	-6%	i	-16	3
CC1CCCN(S(=O)(=O)c2ccc(S(=O)(=O)NC(C)c3cccs3)cc2)C1 (centres undefined)	-10	-2%	-7%	i	-2	39
OCCN1CCN(CC(O)COc2ccc(C34CC5CC(CC(C5)C3)C4)cc2)CC1 (centres undefined)	-27	-67%	-27%	i	-7	-97*
CC(=O)Nc1ccc(S(=O)(=O)N2CCN(c3cc(C(F)(F)F)ccn3)CC2)cc1	-10	-14%	-14%	i	-1	-10
Clc1ccc(COn2ccnc2)cc1Cl	1	20%	-27%	i	-4	2
Cc1ccc(C)c(OCCCNCc2ccccc2)c1	-54*	-62%	nt	i	-6	-16
CN(Cc1ccc(Cl)c(Cl)c1)C(=O)c1ccccc1SCC(=O)N1CCCC1	7	-2%	-35%	i	-3	-72*
c1cc2c(cc1-c1csc(NNC3=NCCCCC3)n1)OCCO2	-9	-7%	-18%	?	0	-102*
CC(=O)Nc1ccc(/C=N/NS(=O)(=O)c2cc(C)ccc2C)cc1	3	22%	5%	i	-3	3
CCC(=O)N1CCN(c2ccccc2NC(=O)c2ccc(OC)c(Cl)c2)CC1	11	-9%	-6%	i	3	-24
CCCNC(=O)c1c(N)n(-c2cc(OC)cc(OC)c2)c2nc3ccccc3nc12	3	-60%	-11%	i	1	-55*
Cc1oc2ncn(C)c(=O)c2c1C(=O)N(Cc1ccccc1)C(C)C	nt	nt	9%	i	-7	nt
CN(CC(=O)Nc1ccccc1)CC(=O)Nc1ccccc1Cl	4	0%	43%	i	2	15
CCN(CC)CCN1CNC(=S)NC1	-13	25%	nt	i	-9	6
CCN1CC(CNCc2cn(-c3ccc(OC)cc3)nc2-c2ccccc2Cl)CC1=O (centres undefined)	-3	14%	20%	i	1	-51*
COc1ccc(C(=O)/C=C/c2cn(CN3CCN(C)CC3)c3ccccc23)cc1	2	-9%	13%	i	9	-68*
O=[N+]([O-])/C=C/c1cn(Cc2ccc(F)cc2)c2ccccc12	-11	-62%	?	?	4	-72*
COc1ccc(C(=O)OC(C)C(=O)NC2CCCc3ccccc32)cc1OC (centres undefined)	5	-25%	2%	i	-1	-52*
COc1ccc(Cl)cc1NC(=O)CN1CCc2ccccc2C1	-6	-23%	-25%	i	-14	-81*
CCc1nc2c(OCC=C(C)C)cccn2c1N(C)C(=O)c1ccccc1F	14	nt	-28%	?	6	-69*
O=C1NC[C@H](Cc2ccccc2)N(CC2CCN(CCC34CC5CC(CC(C5)C3)C4)CC2)C1=O	0	-23%	-12%	i	-43	-73*
Cc1ccc(-n2c(SCc3nc(-c4ccc(Cl)cc4)no3)nnc2-c2ccncc2)cc1	nt	nt	-21%	?	7	nt
